# Sfp PPTase inh: Sfp phosphopantetheinyl transferase inhibition | Q9F4F7 | Biochemical Sfp PPTase activity, qHTS | Potency, µM, usual class: inhibitors | 310,000 tested, 3.5% active | AID 1490;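 also: the enzyme is Sfp with the accession as filed and its product quenches rhodamine fluorescence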
#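 Step 1, compound plus 15 nM Sfp-PPTase, 15 min, room temperature. Step 2, add rhodamine-CoA (5 uM) and BHQ-2-YbbR (12.5 uM). Step 3, read 525/598 nm fluorescence at 0 and 30 min.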
# Tau ThT inhib: inhibitors of human tau fibril formation, thioflavin T binding; P10636; recombinant tau K18 P301L, heparin-induced fibrillization, ThT fluorescence; Potency, µM (highest dose often 57.4 µM), actives largely listed as inhibitors; 270,000 tested, 2.1% active; also: nearly all actives have a fitted effect of over 55% in size
# Target sequence (P10636 561-689 P618L limits assumed): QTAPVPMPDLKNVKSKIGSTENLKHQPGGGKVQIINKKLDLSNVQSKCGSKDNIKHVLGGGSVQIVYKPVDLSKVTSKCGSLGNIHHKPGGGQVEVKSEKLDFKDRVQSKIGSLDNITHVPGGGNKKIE
#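 Heparin-induced (20 uM) aggregation of recombinant human K18 P301L tau, 15 uM unlabeled with 0.24 uM labeled, pH 7 acetate buffer, 6 hr at 37 C with compound. Fibrils quantified by 30 uM ThT fluorescence after 1 hr ambient incubation.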
# G9a inh: blocks human histone lysine methyltransferase G9a; Q96KQ7; G9a H3K9 monomethylation, AlphaScreen, 2 h; Potency, µM (titrated, usually from 102 µM), hits mostly inhibitors; 350,000 tested, 8.8% active; AID 504332; also: nearly all actives have a fitted effect of over 75% in size
# Target sequence (Q96KQ7 913-1193 limits assumed): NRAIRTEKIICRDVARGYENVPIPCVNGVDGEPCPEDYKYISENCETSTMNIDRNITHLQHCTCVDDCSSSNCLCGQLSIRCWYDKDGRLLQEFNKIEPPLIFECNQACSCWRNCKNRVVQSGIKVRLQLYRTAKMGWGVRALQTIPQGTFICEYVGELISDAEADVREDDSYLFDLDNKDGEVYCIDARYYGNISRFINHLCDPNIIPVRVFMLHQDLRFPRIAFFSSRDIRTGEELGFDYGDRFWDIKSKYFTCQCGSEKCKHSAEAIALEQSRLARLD
#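 Compounds were preincubated with 20 nM G9a for 15 min, after which biotinylated H3K9 peptide (500 nM) and SAM (20 uM) started a 2 h room-temperature reaction. Monomethylated product was quantified by antibody-based AlphaScreen chemiluminescence.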
# Tau fluor cs: counter-screen for tau fibril formation inhibitors. AID 1463. Potency, µM (doses to about 57.7 µM). 280,000 tested, 0.93% active. tau K18 P301L (four-repeat tau fragment) Alexa594 fluorescence, heparin fibrillization; also: nearly all actives have a fitted effect of over 55% in size
#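 Human K18 P301L tau (15 uM unlabeled plus 0.24 uM Alexa 594-labeled, final) in 100 mM sodium acetate pH 7 was mixed with compound and 20 uM heparin and incubated 6 hr at 37 C.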
# FBPA coupling cs: inhibits coupling enzyme system, counter-screen for aldolase hits | coupling enzyme system counterscreen, AmpLite Red fluorescence | activity change, negative = inhibition, % at 58.2 µM, hits read low | 290,000 tested, 0.67% active | AID 2472; in the data active = activity change below about -30%
#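 Compounds tested against the coupling enzymes alone at 57.5 uM final; readout was AmpLite Red fluorescence (525/598 nm) after 20 min at RT.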
# Tau FP inhib: inhibitors of human tau fibril formation; P10636; K18 P301L tau heparin fibrillization, Alexa594 FP, 6 h; Potency, µM (titrated, usually from 57.7 µM), actives largely listed as inhibitors; 280,000 tested, 0.39% active; AID 1468; also: nearly all actives have a fitted effect of over 55% in size
#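 Steps: dispense K18 P301L tau (15 uM plus 0.24 uM Alexa 594 tracer, final) in pH 7 sodium acetate; add compound; add heparin (20 uM final); incubate 6 hr, 37 C; add ThT (30 uM final); after 1 hr ambient, read FP.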
# Hits are given with their value; i = inactive; ? = inconclusive; nt = not tested or not shown; ! = not active in a repeat; [ ] = another dose, or the depositor's remark. Rows were chosen to be rich in hits. Some 11% of all compounds tested hit in one or more screens of this group. Unless noted, calls follow the shape of the dose curve; as a rule, active = well fitted curve in the direction sought with a large enough effect; inconclusive = small, poorly fitted or top-dose-only effect, or another doubt; inactive = no such curve, though single readings can be large; an effect the other way counts as inactive or inconclusive.
SMILES,Sfp PPTase inh,Tau ThT inhib,G9a inh,Tau fluor cs,FBPA coupling cs,Tau FP inhib
O=C(O)c1cccc(NC(=O)c2cccc(S(=O)(=O)Nc3cccc(C(=O)O)c3)c2)c1,nt,i,?,i,nt,i
NC(=O)CC(NC(=O)c1ccc(Br)cc1)c1ccc(NCCc2ccc(F)cc2)c([N+](=O)[O-])c1 (centres undefined),i,?,i[12.7 µM],i,i,i
CC1CCN(CC(=O)Nc2ccc(C(=O)N3CCCCC3)cc2)CC1,i,nt,28.2µM,nt,i,nt
C[C@H]1Cc2c(-c3ccccc3)nc3c(c2CO1)CN(C(=O)NCc1ccco1)CC3,i,i[11.5 µM],nt,i[11.6 µM],i,i[11.6 µM]
COC(=O)c1cc(NC(=O)c2sc3ncn(Cc4cccc(F)c4)c(=O)c3c2C)cc(C(=O)OC)c1,nt,i,i,i,nt,?
O=C(N/C(=C/C=C/c1ccccc1)C(=O)N1CCCCC1)c1ccc([N+](=O)[O-])cc1,i,?,50µM,i,i,i
O=C(c1cccs1)N1CC=C(c2ccccc2)CC1,nt,nt,i[12.7 µM],nt,nt,nt
CC(C)Cn1c(-c2ccco2)csc1=Nc1cccnc1,?,?,44.7µM,i,i,i
Cc1ccc(C2=NN(C(=O)CCCC(=O)O)C(c3ccco3)C2)cc1 (centres undefined),44.7µM,i,i,i,i,i
C=CCNCCCOc1ccc(Cl)cc1C(C)(C)C,?,i,10µM,i,i,i
O=Cc1s/c(=N\S(=O)(=O)c2ccccc2)n(CCCCl)c1Cl,i,28µM,45µM,i,i,?
Cc1cc(C)c(C)c(S(=O)(=O)ON2C(=O)c3ccccc3C2=O)c1C,22.4µM,?,7.94µM,i,nt,?
CCCCN1C(=O)C(=O)N(CC(=O)Nc2cc(Cl)ccc2OC)C1=O,nt,nt,i,nt,nt,nt
O=C(COc1ccccc1)Nc1ccc2oc(=O)ccc2c1,i,nt,i,nt,i,nt
O=C(CCSCCc1ccccn1)Nc1c(F)c(F)c(F)c(F)c1F,i,i,i,i,i,i
Cc1ccc(NC(=O)COC(=O)c2sccc2C)cc1S(=O)(=O)N1CCOCC1,i,i,50.1µM,i,i,i
Cc1ccc(-c2nc(CS(=O)CC(=O)N3CCN(c4ccc(F)cc4)CC3)c(C)o2)cc1 (centres undefined),i,?,14.1µM!,i,nt,i
Cc1ccc2c(CC(=O)OCc3csc(C)n3)coc2c1,i,i,i,i,i,i
Cc1ccc(C(=O)CC2(O)C(=O)N(CCc3ccccc3)c3ccc(Br)cc32)o1 (centres undefined),7.9µM,i,?,i,i,i
COc1ccc(C(=O)CSc2ccc(-c3ccccc3)nn2)cc1,i,i,i,i,i,i
O=C(NCCc1cccc(Cl)c1)c1cccc(-n2cnnn2)c1,nt,nt,45µM,nt,nt,nt
CC(C)c1ccc(NC(=O)C2C3C=CC4(O3)C2C(=O)N(CCCN2CCCCC2)C4C(=O)NC2CCCCC2)cc1 (centres undefined),i,nt,i,nt,i,nt
C=CCOC(=O)C1=C(C)Nc2ncnn2C1c1cc(Br)ccc1F (centres undefined),i,i,i[0.0925 µM],i,i,i
COc1ccccc1NS(=O)(=O)c1cccc(C(=O)NNC(=O)c2ccc(O)c(Cl)c2)c1,nt,nt,i[0.501 µM],nt,nt,nt
CCN1CCN(C(=S)c2ccc(-c3ccccc3)cc2)CC1,22µM,i,32µM,i,i,i
SMILES,Sfp PPTase inh,Tau ThT inhib,G9a inh,Tau fluor cs,FBPA coupling cs,Tau FP inhib
CCN1CCN(C(c2ccccc2Cl)c2c(O)cc(C)n(CCOC)c2=O)CC1 (centres undefined),nt,?,?,i,nt,i
Cc1ccc(C(=O)OCC(=O)NC2CCCCC2)s1,i,i,i,i,i,i
COc1cnc(-c2ccccn2)[nH]c1=O,10µM,i,i,i,-64.4,i
O=S(=O)(c1ccc2c(c1)N(Cc1ccc(Cl)cc1)C1CCCN21)N1CCOCC1 (centres undefined),i,i,50µM,i,i,?
Cc1ccc(CNC(=O)c2sc3nc4n(c(=O)c3c2C)CCCCC4)cc1,nt,i,?,i,nt,i
Cc1cccc(NC(=O)CCS(=O)(=O)c2ccc(Cl)cc2)c1,i,nt,i,nt,i,nt
CC(C)Nc1nc(C#N)nc(Nc2ccccc2)n1,nt,nt,nt,nt,i,nt
CCOC(=O)c1cc(CC)sc1NC(=O)CN1C(=O)C(=O)N(CC(C)C)C1=O,nt,nt,i,nt,nt,nt
O=C(NCc1ccco1)/C(=C/c1ccco1)NC(=O)c1ccc(Br)o1,?,?,?,i,i,i
COc1ccc2[nH]c3c(c2c1)CCN1C(=O)N([C@@H](C)C(=O)NCc2ccc(F)cc2)C(=O)[C@]31C,i,nt,?,nt,i,nt
O=C(NCCc1ccccc1)c1ccc2c(c1)S(=O)(=O)c1cc(Cl)ccc1C2=O,nt,nt,i[2.33 µM],nt,nt,nt
Nc1cc(N2CCCCC2)c(Cl)cc1[N+](=O)[O-],i,12.6µM,?,?,i,i
COc1cc(CN2CCC(C(=O)N3CCN(c4ccccc4F)CC3)CC2)cc(OC)c1O,i,i,10µM,i,i,i
COC(=O)C1=C2SC(C)C(=O)N2C(N)=C(C#N)C1c1cc(OC)c(OC)c(OC)c1 (centres undefined),35µM,i,?,i,i,i
N#Cc1nc(COc2ccc(Br)cc2)oc1N1CCCCCC1,?,i,45µM,i,i,i
CC(C)c1ccc(N(C(=O)CNC(=O)c2ccco2)C(C(=O)NC2CCCC2)c2cccnc2)cc1 (centres undefined),i,nt,i,nt,i,nt
CC(OC(=O)CCc1nc2ccccc2c(=O)[nH]1)C(=O)NC1CCCC1 (centres undefined),i,i,i,i,i,i
COc1cc(CNC(=O)c2cnc(SC)nc2-c2ccccc2)cc(OC)c1OC,nt,i,i,i,nt,i
O=C(NC1CCCC1)C(c1ccccn1)N(C(=O)c1csnn1)c1ccccc1Br (centres undefined),nt,nt,i[0.501 µM],nt,nt,nt
N[C@H](Cn1ccc(=O)n(Cc2ccccc2C(=O)O)c1=O)C(=O)O,71µM,i,nt,i,i,i
CC(C)S(=O)(=O)c1csc(NC(=O)Nc2cc(Cl)ccc2Cl)c1Cl,i,i,?,?,i,22µM
O=C(CCNc1ccc(F)cc1)c1cccc([N+](=O)[O-])c1,i,?,?,16µM[quencher],i,i
COc1cccc2cc(C(=O)C3=C(O)C(=O)N(CCCN(C)C)C3c3ccncc3)oc12 (centres undefined),i,i,?,i,i,i
COC(=O)c1cc(NC(=O)c2cc(-c3ccccc3Cl)oc2C(F)(F)F)ccc1N1CCOCC1,i,nt,?,12.6µM[quencher],i,?
Cc1nc2ncccn2c1-c1csc(Nc2ccc(N(C)C)cc2)n1,?,12.6µM,7.94µM,?,i,i
COc1ccc(Cc2nnc(N=Nc3c(O)[nH]c4ccc(Br)cc34)[nH]c2=O)cc1,i,16µM,i,i,i,i
Cc1ccc(C(C(=O)NCc2ccco2)N(Cc2ccco2)C(=O)CNC(=O)c2ccco2)cc1 (centres undefined),i,7.1µM,i,i,i,?
O=C1c2ccccc2C(=O)C1Cc1cccc2ccccc12,i,?,50.1µM,i,i,i
